From PubChem BioAssay (Tox21)
“And” between values parts separate entries of the source, which are not always exact repeats. Identical values can stand only once. Inconclusive results are not listed. The source holds several records for some structures; these can differ, active in one and inactive in another. The source made the active and inactive calls. Unless noted, calls follow the shape of the dose curve; as a rule, active = well fitted curve in the direction sought with a large enough effect in the repeat runs; inconclusive = weak or mixed curves; inactive = no such curve, though single readings can be large; an effect the other way counts as inactive or inconclusive.

Key:
[1] = qHTS assay to identify small molecule that activate the aryl hydrocarbon receptor (AhR) signaling pathway - cell viability counter screen (AID 743086); also: nearly all actives have a fitted effect of over 45% in size; also: potency is read from the fitted curve at half-maximal effect
In short: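 Cytotoxicity counter screen: CellTiter-Fluor signal (30 min, 37 C) in 4000 HepG2 cells/well carrying the DRE-luciferase reporter, following 24 h compound exposure at 37 C.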

[2] = qHTS assay to identify small molecule antagonists of the peroxisome proliferator-activated receptor gamma (PPARg) signaling pathway - cell viability counter screen (AID 743194); also: nearly all actives have a fitted effect of over 55% in size; also: potency is read from the fitted curve at half-maximal effect
In short: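 Viability was measured as CellTiter-Glo luminescence in GeneBLAzer PPARg UAS-bla HEK293H cells. These cells had been exposed 17 h at 37 C to compounds together with rosiglitazone at 50 nM final, with the beta-lactamase readout taken in the same wells.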

[3] = qHTS assay for small molecule agonists of the antioxidant response element (ARE) signaling pathway (AID 743202; active = well fitted activation curve with a large enough effect in the signal ratio in the repeat runs, not every such curve was filed as active; the % refers to the signal ratio)
In short: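 Beta-lactamase reporter activity, read as fluorescence intensity, reflects ARE/Nrf2 pathway induction in HepG2 cells after 16 h compound exposure at 37 C; substrate loading was 2 h at room temperature.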

[4] = qHTS assay for small molecule agonists of the antioxidant response element (ARE) signaling pathway - cell viability counter screen (AID 743203; calls by dose curve; also: nearly all actives have a fitted effect of over 55% in size; also: potency is read from the fitted curve at half-maximal effect)
In short: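 Measured in the same wells as the beta-lactamase ARE reporter, this read-out is CellTiter-Glo luminescence from HepG2 ARE-bla cells given compounds for 16 hrs.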

[5] = qHTS assay for small molecule activators of the heat shock response signaling pathway - cell viability counter screen (AID 743209); also: nearly all actives have a fitted effect of over 50% in size
In short: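 Same-well multiplex: after 2.5 h room-temperature incubation with LiveBLAzer B/G substrate and fluorescence reading, CellTiter-Glo reagent was added to HSE-bla HeLa cells that had received compound for 5 h at 37 C; luminescence read after 30 min.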

[6] = qHTS assay to identify small molecule agonists of the peroxisome proliferator-activated receptor delta (PPARd) signaling pathway - cell viability counter screen (AID 743211); also: nearly all actives have a fitted effect of over 55% in size; also: potency is read from the fitted curve at half-maximal effect
In short: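 Luminescent ATP viability assay (CellTiter-Glo, 30 min RT) in UAS-bla HEK293H cells carrying the PPAR delta reporter construct, 3000 cells/well, after a 17 h compound treatment at 37 C.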

[7] = qHTS assay to identify small molecule antagonists of the peroxisome proliferator-activated receptor delta (PPARd) signaling pathway - cell viability counter screen (AID 743213); also: nearly all actives have a fitted effect of over 50% in size; also: potency is read from the fitted curve at half-maximal effect
In short: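 Luminescence from CellTiter-Glo, added after the bla read and incubated 30 min at room temperature, gives viability of HEK293H PPARd-bla cells exposed to compounds for 17 h at 37 C with 300 nM L165041.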

[8] = qHTS assay to identify small molecule agonists of the farnesoid-X-receptor (FXR) signaling pathway - cell viability counter screen (AID 743218); also: nearly all actives have a fitted effect of over 45% in size; also: potency is read from the fitted curve at half-maximal effect
In short: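 Readout: CellTiter-Glo luminescence, 30 min RT, multiplexed after the FXR-bla FRET reading. HEK 293T FXR-UAS-bla cells received compound 5 h post-plating and were incubated 16 h at 37 C.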

[9] = qHTS assay to identify small molecule antagonists of the farnesoid-X-receptor (FXR) signaling pathway - cell viability counter screen (AID 743221; active = well fitted cell-killing curve with a large enough effect in the repeat runs, not every such curve was filed as active; also: nearly all actives have a fitted effect of over 50% in size; also: potency is read from the fitted curve at half-maximal effect)
In short: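 In GeneBLAzer FXR-UAS-bla HEK 293T cells stimulated with 50 uM chenodeoxycholic acid (final), compounds acted for 16 h at 37 C. Viability was assessed afterwards by CellTiter-Glo luminescence.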

[10] = biological target: Vitamin D3 receptor (Homo sapiens) (UniProt P11473); assay: qHTS assay to identify small molecule antagonists of the vitamin D receptor (VDR) signaling pathway (AID 743223; active = well fitted inhibition curve with a large enough effect in the signal ratio in the repeat runs, not every such curve was filed as active; the % refers to the signal ratio)
In short: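 Agonist 1alpha,25-dihydroxyvitamin D3 (3 nM in well) was added with each compound to VDR-bla cells preincubated 4 h. Cells stood 16 h at 37C, then FRET substrate 2 h at room temperature; fluorescence intensity recorded.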

[11] = qHTS assay to identify aromatase inhibitors - cell viability counter screen (AID 743084);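 also: cells stimulated with testosterone during compound exposure; nearly all actives have a fitted effect of over 55% in size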; also: potency is read from the fitted curve at half-maximal effect
[12] = biological target: Peroxisome proliferator-activated receptor gamma (Homo sapiens) (UniProt P37231); assay: qHTS assay to identify small molecule agonists of the peroxisome proliferator-activated receptor gamma (PPARg) signaling pathway (AID 743094; active = well fitted activation curve with a large enough effect in the signal ratio in the repeat runs, not every such curve was filed as active; the % refers to the signal ratio)
In short: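 Cell-based bla reporter, HEK293H background, PPARg-driven UAS. Pre-incubation 5 h, 37C, 5% CO2. Compound 17 h, 37C. Substrate 1 h RT; fluorescence.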

[13] = biological target: Peroxisome proliferator-activated receptor gamma (Homo sapiens) (UniProt P37231); assay: qHTS assay to identify small molecule antagonists of the peroxisome proliferator-activated receptor gamma (PPARg) signaling pathway (AID 743191; calls by dose curve; also: nearly all actives have a fitted effect of over 30% in size; also: potency is read from the fitted curve at half-maximal effect)
In short: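 Beta-lactamase reporter under UAS control in HEK293H PPARg-bla cells; compound treatment 17 h at 37C. Read-out: fluorescence intensity after 1 h room-temperature incubation with LiveBLAzer B/G FRET substrate.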

[14] = biological target: Peroxisome proliferator-activated receptor delta (Homo sapiens) (UniProt Q03181); assay: qHTS assay to identify small molecule antagonists of the peroxisome proliferator-activated receptor delta (PPARd) signaling pathway (AID 743215; active = well fitted inhibition curve with a large enough effect in the signal ratio in the repeat runs, not every such curve was filed as active; the % refers to the signal ratio;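 also: cells stimulated with agonist L165041 at 300 nM final during compound exposure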; also: potency is read from the fitted curve at half-maximal effect)
In short: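 Fluorescence from cleaved LiveBLAzer B/G FRET substrate (2 h, room temperature) reports PPARd-driven beta-lactamase in HEK293H UAS-bla cells. Cells had been treated 17 h at 37 C with compound plus 300 nM final L165041.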

[15] = biological target: Bile acid receptor (Homo sapiens) (UniProt Q96RI1); assay: qHTS assay to identify small molecule antagonists of the farnesoid-X-receptor (FXR) signaling pathway (AID 743217; active = well fitted inhibition curve with a large enough effect in the signal ratio in the repeat runs, not every such curve was filed as active; the % refers to the signal ratio; also: potency is read from the fitted curve at half-maximal effect)
In short: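 FRET fluorescence after 2 h room-temperature LiveBLAzer loading gives the readout. Prior step: FXR-bla HEK 293T cells, seeded and incubated 5 h, received test compounds plus 50 uM final CDCA for 16 h at 37 °C.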

[16] = biological target: Bile acid receptor (Homo sapiens) (UniProt Q96RI1); assay: qHTS assay to identify small molecule agonists of the farnesoid-X-receptor (FXR) signaling pathway (AID 743220; active = well fitted activation curve with a large enough effect in the signal ratio in the repeat runs, not every such curve was filed as active; the % refers to the signal ratio)
In short: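 FXR-UAS-bla HEK 293T cells carrying a UAS-driven beta-lactamase reporter were plated for 5 h at 37C/5% CO2, then exposed to DMSO-dissolved Tox21 10K compounds for 16 h at 37C. A LiveBLAzer B/G FRET substrate was loaded for 2 h at room temperature before fluorescence reading.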

[17] = biological target: Aryl hydrocarbon receptor (Homo sapiens) (UniProt P35869); assay: qHTS assay to identify small molecule that activate the aryl hydrocarbon receptor (AhR) signaling pathway (AID 743085);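 also: HG2L7.5c1 human HepG2 liver cells with stably integrated DRE-driven firefly reporter; series mostly up to about 70 µM; nearly all actives have a fitted effect of over 15% in size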
In short: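 24 h compound exposure, 37C, HepG2-derived HG2L7.5c1 cells with DRE-responsive luciferase. Readouts: fluorescence viability, then luminescence at room temperature after 30 min.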

Measured: Potency

Vitamin D3 receptor (Homo sapiens), sequence (P11473 whole entry, looked up): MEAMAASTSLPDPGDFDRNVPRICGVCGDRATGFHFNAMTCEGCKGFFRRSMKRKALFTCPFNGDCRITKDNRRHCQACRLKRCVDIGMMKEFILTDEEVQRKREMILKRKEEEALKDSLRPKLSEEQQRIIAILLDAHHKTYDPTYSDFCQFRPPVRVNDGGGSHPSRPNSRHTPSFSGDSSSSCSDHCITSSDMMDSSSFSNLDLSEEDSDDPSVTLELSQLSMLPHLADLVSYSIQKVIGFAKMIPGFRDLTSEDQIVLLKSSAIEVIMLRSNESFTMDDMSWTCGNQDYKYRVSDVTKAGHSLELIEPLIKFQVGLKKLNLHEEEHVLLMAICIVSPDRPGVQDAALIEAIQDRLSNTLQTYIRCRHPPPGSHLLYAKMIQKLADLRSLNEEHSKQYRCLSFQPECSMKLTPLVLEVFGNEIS
Peroxisome proliferator-activated receptor delta (Homo sapiens), sequence (Q03181 whole entry, looked up): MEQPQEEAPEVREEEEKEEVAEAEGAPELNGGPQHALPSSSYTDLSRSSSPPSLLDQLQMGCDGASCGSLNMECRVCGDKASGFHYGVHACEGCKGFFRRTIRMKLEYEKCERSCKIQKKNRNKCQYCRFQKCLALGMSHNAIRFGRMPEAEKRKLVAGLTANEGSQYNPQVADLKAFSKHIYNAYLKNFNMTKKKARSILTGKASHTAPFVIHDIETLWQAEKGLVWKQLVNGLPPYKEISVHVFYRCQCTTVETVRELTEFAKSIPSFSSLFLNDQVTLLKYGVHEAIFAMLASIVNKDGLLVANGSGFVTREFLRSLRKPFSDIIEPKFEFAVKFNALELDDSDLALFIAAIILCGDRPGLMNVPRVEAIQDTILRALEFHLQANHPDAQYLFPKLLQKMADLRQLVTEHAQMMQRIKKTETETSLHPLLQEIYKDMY
Bile acid receptor (Homo sapiens), sequence (Q96RI1 whole entry, looked up): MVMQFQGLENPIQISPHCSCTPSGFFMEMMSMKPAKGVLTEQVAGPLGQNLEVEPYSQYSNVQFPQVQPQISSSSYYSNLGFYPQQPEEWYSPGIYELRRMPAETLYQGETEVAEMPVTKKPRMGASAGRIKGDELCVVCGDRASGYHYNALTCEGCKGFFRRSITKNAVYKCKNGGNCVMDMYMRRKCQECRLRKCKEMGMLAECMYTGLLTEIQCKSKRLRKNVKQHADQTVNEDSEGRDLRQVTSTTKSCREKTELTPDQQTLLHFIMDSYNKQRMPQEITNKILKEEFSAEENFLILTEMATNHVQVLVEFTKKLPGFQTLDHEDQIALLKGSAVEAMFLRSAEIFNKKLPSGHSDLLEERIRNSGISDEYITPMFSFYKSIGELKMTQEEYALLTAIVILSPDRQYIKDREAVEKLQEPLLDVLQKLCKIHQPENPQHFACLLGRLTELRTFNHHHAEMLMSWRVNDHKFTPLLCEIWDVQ
Peroxisome proliferator-activated receptor gamma (Homo sapiens), sequence (P37231 whole entry, looked up): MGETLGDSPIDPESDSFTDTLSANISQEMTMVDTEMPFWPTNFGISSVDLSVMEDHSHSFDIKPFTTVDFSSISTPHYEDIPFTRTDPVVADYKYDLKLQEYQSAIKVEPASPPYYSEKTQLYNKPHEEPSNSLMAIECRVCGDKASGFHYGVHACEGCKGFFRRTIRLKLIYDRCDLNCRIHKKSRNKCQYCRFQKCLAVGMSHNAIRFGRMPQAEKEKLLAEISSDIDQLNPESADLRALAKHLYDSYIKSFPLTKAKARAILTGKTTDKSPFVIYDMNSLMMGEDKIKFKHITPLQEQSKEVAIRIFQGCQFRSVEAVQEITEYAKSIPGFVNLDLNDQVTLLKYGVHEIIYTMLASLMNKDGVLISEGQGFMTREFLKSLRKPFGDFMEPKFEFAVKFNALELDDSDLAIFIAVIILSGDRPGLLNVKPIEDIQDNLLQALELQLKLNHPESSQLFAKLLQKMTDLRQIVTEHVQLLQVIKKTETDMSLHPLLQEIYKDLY
Aryl hydrocarbon receptor (Homo sapiens), sequence (P35869 whole entry, looked up): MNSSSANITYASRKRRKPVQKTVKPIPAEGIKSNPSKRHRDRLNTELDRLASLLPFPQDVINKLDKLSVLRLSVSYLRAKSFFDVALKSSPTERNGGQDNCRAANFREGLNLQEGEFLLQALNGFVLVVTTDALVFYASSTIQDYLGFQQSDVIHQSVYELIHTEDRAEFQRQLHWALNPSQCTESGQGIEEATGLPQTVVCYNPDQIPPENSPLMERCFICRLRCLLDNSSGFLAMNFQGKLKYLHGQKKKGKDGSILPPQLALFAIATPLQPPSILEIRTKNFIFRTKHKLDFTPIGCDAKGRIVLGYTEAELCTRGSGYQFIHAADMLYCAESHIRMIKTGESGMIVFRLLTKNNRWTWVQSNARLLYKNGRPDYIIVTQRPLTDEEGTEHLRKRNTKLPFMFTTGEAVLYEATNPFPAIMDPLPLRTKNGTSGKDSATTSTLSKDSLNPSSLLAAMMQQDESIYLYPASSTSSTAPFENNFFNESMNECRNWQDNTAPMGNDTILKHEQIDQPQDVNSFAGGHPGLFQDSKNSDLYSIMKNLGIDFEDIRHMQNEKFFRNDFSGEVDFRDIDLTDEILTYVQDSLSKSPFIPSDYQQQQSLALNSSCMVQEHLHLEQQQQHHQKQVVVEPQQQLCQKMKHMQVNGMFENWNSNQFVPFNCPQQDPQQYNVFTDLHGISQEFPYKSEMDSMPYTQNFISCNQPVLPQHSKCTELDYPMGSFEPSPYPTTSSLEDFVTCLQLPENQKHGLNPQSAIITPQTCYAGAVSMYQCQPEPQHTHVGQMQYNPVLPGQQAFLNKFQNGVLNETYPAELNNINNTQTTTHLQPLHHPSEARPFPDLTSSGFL

CC(=O)CC(c1ccccc1)c1c(O)c2ccccc2oc1=O (centres undefined)
inactive: [1] | [2] | [3] | [4] | [5] | [6] | [7] | [8] | [9] | [10]

CC(=O)Nc1c(I)c(NC(C)=O)c(I)c(C(=O)O)c1I
inactive: [1] | [2] | [3] | [4] | [5] | [6] | [7] | [8] | [9]

CN1CCc2cccc3c2[C@H]1Cc1ccc(O)c(O)c1-3
44.1 µM (active) and inactive: [9]
active: [11] 29.8 µM and 24.6 µM and 20.4 µM | [13] 6.49 µM | [2] 44.1 µM and 3.65 µM | [4] 49.1 µM and 5.74 µM | [6] 49.5 µM and 10.3 µM and 21.1 µM | [7] 49.5 µM and 18.3 µM | [14] 55.5 µM and 10.3 µM | [15] 39.3 µM and 18.3 µM
inactive and 61.8 µM (active): [1]
inactive: [12] | [5] | [16] | [10]

CN1[C@@H]2CC(OC(=O)[C@H](CO)c3ccccc3)C[C@H]1[C@@H]1O[C@@H]12 (some centres undefined)
inactive: [11] | [1] | [12] | [13] | [2] | [3] | [4] | [5] | [6] | [7] | [14] | [8] | [9] | [10]

O=C1NS(=O)(=O)c2ccccc21
inactive: [11] | [1] | [2] | [3] | [4] | [5] | [6] | [7] | [8] | [9]

CN(C)CCOC(c1ccccc1)c1ccccc1
inactive: [11] | [1] | [2] | [3] | [4] | [5] | [6] | [7] | [8] | [9]

CCCCC(CC)C(=O)O (centres undefined)
inactive: [11] | [1] | [12] | [13] | [2] | [3] | [4] | [5] | [6] | [7] | [14] | [8] | [9]

COc1ccc(OC(F)(F)F)cc1CN[C@H]1CCCN[C@H]1c1ccccc1
active: [1] 54.5 µM | [4] 27.3 µM | [6] 43.6 µM | [7] 43.6 µM | [8] 43.6 µM
inactive: [11] | [17] | [2] | [5]
